Source: PubChem (National Center for Advancing Translational Sciences (NCATS))
ERG-DNA inh = blocks human ERG Ets domain binding to DNA; P11308; fluorescence polarization, His-ERG Ets domain / labelled DNA; Potency, µM (titrated, usually from 76.9 µM), inactives show at the top dose FP activity, negative = inhibition, most hits filed as inhibitors; AID 624246; hit rate 0.028% among 370,000; active = well fitted inhibition curve with a large enough effect in the polarisation, with a control signal flat; inconclusive = small, poorly fitted or top-dose-only effect, or effect the other way, or a change in a side signal; inactive = no such curve, though single readings can be large or run the other way; the % refers to the polarisation;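 note: polarization taken with two DNA probes labelled with fluorescein and Texas red; potency is the fitted concentration of half-maximal effect; % of control where 0% means no effect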
Target sequence (P11308 whole entry, looked up, the tested form may be a part): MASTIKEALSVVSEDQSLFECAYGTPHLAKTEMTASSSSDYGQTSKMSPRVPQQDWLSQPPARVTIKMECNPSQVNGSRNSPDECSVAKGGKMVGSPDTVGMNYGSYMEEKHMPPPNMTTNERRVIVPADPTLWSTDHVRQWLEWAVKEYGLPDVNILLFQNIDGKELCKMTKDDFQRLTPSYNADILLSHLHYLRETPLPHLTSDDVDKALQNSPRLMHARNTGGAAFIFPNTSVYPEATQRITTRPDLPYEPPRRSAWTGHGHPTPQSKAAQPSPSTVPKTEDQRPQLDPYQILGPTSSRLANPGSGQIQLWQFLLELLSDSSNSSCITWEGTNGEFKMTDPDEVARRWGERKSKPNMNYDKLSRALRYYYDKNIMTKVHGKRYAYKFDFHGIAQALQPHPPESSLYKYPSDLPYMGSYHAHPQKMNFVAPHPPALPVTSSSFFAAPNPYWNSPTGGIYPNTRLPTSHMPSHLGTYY
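His-tagged ERG Ets domain (1 uM in the protein solution; 300mM KCl, 50mM Tris-HCl, 1mM EDTA, 1mM DTT, pH 7.5) received compound, then a probe mix of 5 nM fluorescein-DNA and 100nM Texas-615-DNA. Fluorescence polarization was read for both dyes.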
LDHA inh = blocks human lactate dehydrogenase A. purified LDHA, NADH/diaphorase-resazurin fluorescence; hits give low values. activity change, % (values are at about 110 or 230 µM). hit rate 0.15% among 480,000. AID 1347041; in the data active = activity change below about -30%; inconclusive = mostly about -25% to -30%;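 note: plate controls were DMSO wells for no effect and wells without enzyme for full effect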
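Remaining NADH was detected by diaphorase (0.133 mg/mL) converting 37 µM resazurin to fluorescent resorufin, read at 0 and 20 minutes. The preceding 5-minute room-temperature reaction used 2 nM LDHA, 0.2 mM sodium pyruvate and 0.06 mM NADH at pH 7.4.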
12-LOX inh = inhibitors of human 12S-lipoxygenase ALOX12. hit rate 1.1% among 580,000. Potency, µM (doses to about 108 µM), for inactives: at the top dose activity change, negative = inhibition, usual class: inhibitors. P18054. purified 12hLO, xylenol orange hydroperoxide absorbance. AID 1671190; note: potency is the fitted concentration of half-maximal effect; % is set by controls: 0 for no effect and ±100 for the full control effect
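Purified human 12hLO at 150 nM in 25 mM Hepes, 0.01% Triton X-100, pH 7.0, preincubated 15 min at room temperature with compound. Reaction started with 40 uM arachidonic acid, 30 min at room temperature. Hydroperoxide measured by Fe-xylenol orange, 573/405 nm absorbance ratio.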
Nrf2 activator = Nrf2 pathway activation. AREc32 ARE-luciferase reporter (MCF7-derived line), luminescence, 24 h. Potency, µM (doses to about 46.1 µM), for inactives: top-dose activation, usual class: activators. hit rate 0.31% among 410,000. AID 624171; note: potency is the fitted concentration of half-maximal effect; % of control where 0% means no effect; nearly all actives have a fitted effect of over 65% in size
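ARE activation measured as luciferase luminescence (Steady-Glo, 30 min RT) in AREc32_Fluc cells after 24 hr compound exposure at 37 deg C, 5% CO2; cells seeded overnight at 1000/well in OPTI-MEM, 5% FBS.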
Nrf2 inh = blocks Nrf2 signaling. A549 ARE-Fluc reporter, luciferase luminescence, 18-24 h. Potency, µM (titrated, usually from 46 µM), inactives show at the highest dose activity change, negative = inhibition, usual class: inhibitors. AID 504444. hit rate 2.1% among 360,000; note: potency is the fitted concentration of half-maximal effect; % is set by controls: 0 for no effect and ±100 for the full control effect; nearly all actives have a fitted effect of over 60% in size
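Reporter: ARE-Fluc in A549. Exposure: 18-24 h, 37 °C, 5% CO2, 5% FBS OPTI-MEM. Readouts: fluorescent cytotoxicity (CellTiter-Fluor), then luminescent Nrf2 signal after BugLite.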
A549 viability = A549 cytotoxicity, counter-screen for Nrf2 inhibitors | A549 ARE-Fluc cells, CellTiter-Fluor viability, 18-24 h | hit rate 0.16% among 390,000 | Potency, µM (top dose mostly 46 µM), for the others: top-dose activity change, negative = cytotoxicity, most hits filed as inhibitors; note: potency is the fitted concentration of half-maximal effect; % is set by controls: 0 for no effect and ±100 for the full control effect
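A549 ARE_Fluc cells in 5% FBS OPTI-MEM were exposed to compounds in concentration-response for 18-24 h at 37 deg C. Viability was read by CellTiter-Fluor fluorescence (Ex 405/Em 525) after 30 min, before the luciferase read.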
* = called active by the depositor; ? = inconclusive; . = not tested or not shown; [ ] = another dose, or the depositor's remark. In the library only some 2.7% were active in any assay of this set; here they are far more common. Unless noted, calls come from the whole dose curve; as a rule, active = well fitted curve in the direction sought with a large enough effect; inconclusive = small, poorly fitted or top-dose-only effect, or another doubt; inactive = no such curve, though single readings can be large; an effect the other way counts as inactive or inconclusive.

SMILES | ERG-DNA inh | LDHA inh | 12-LOX inh | Nrf2 activator | Nrf2 inh | A549 viability
COc1cccc(NC(=O)C2CCCN(C(=O)c3ccc(OC)c4ccccc34)C2)c1 (stereo not drawn) | . | 12 | -6% | . | . | .
COc1cccc(C(=O)Nc2ccc3oc(-c4ccc(F)cc4)cc(=O)c3c2)c1 | . | -35* | -55% | . | . | .
Cc1ccccc1C(=O)N[C@@H](C)C(=O)O | . | 2 | 33% | . | . | .
Cc1ccc2c(=O)cc(C(=O)NCC(c3cccs3)N3CCCCCC3)oc2c1 (stereo not drawn) | . | 9 | ? | . | . | .
CN(C)c1ccc(C=Nc2ccc(Nc3ccccc3)cc2)cc1 | . | 8 | 7.9µM* | . | . | .
COC(=O)N1CCCc2cc(S(=O)(=O)NCc3ccccc3)ccc21 | -5% | 5 | -12% | 3% | 23µM* | -8%
COc1cccc(-c2nc3cc(NC(=O)CC(C)C)ccc3o2)c1 | . | 1 | ? | . | . | .
C/C(=N\NC(=O)C(C)Oc1ccc([N+](=O)[O-])cc1)c1ccccn1 (stereo not drawn) | -2% | 0 | 2% | 23% | 6.5µM* | ?
CSC1=N/C(=C\c2ccc(C)o2)C(=O)S1 | 4% | 3 | 45µM* | 4% | -15% | -14%
Cc1ccc(NC(=O)Cc2n[nH]c(=O)c3ccccc23)cc1 | . | 5 | -24% | . | . | .
CN(C)C(CNc1oc(-c2ccc(Cl)cc2)nc1C#N)c1cccs1 (stereo not drawn) | . | 3 | ? | . | . | .
O=C1CC(N2CCN(C3CC(=O)N(CCc4ccccc4)C3=O)CC2)C(=O)N1CCc1ccccc1 (stereo not drawn) | . | -4 | 3% | 0% | -1% | 13%
COc1ccc2nc(NC(=O)C3CCN(S(=O)(=O)c4cccc5nsnc45)CC3)sc2c1 | 0% | 0 | 0% | 0% | 16µM* | -20%
CC(C)C1Cc2c(sc3[nH]c(=S)n(Cc4ccccc4)c(=O)c23)CO1 (stereo not drawn) | -5% | -7 | ? | -1% | 16µM* | ?
O/N=C/c1ccc(-n2cccn2)cc1 | . | 4 | 1% | . | . | .
CC(OC(=O)Cc1nn(C)c(=O)c2ccccc12)C(=O)NCc1ccccc1 (stereo not drawn) | . | -12 | ? | . | . | .
CCCNC(=O)c1cc2nc(-c3ccc(Br)cc3)cc(C(F)(F)F)n2n1 | -2% | -2 | -19% | 2% | -9% | 1%
Cc1cccc(OCCC(=O)OCC(=O)c2cc3ccccc3o2)c1 | . | 1 | 50µM* | . | . | .
COc1ccccc1N1CCN(C(=O)C[C@@H]2CCNC[C@@H]2Cc2cc(-c3ccc(F)cc3)on2)CC1 | . | . | 11% | . | . | .
Brc1ccc(C2=CC(c3cccs3)n3ncnc3N2)cc1 (stereo not drawn) | 4% | 1 | 40µM* | ? | ? | 11%
CC(C1CC1)N(Cc1ccccc1)C(=S)Nc1ccccc1Cl (stereo not drawn) | -9% | -6 | ? | 2% | 29µM* | -12%
COc1ccc(Nc2cc(C)nc(N3CCN(C(=O)Nc4ccc(F)cc4)CC3)n2)cc1 | . | 10 | 1% | . | . | .
CCOc1ccccc1OCc1nn2c(C(C)(C)C)nnc2s1 | . | -1 | ? | . | . | .
CC(C)CCN1CC(Oc2cccc(C(=O)N3CCOCC3)c2)C1 | . | . | -2% | . | . | .
CCCCCCSc1cc(-c2nc3ccc(Cl)cn3c2NC2CCCCC2)ccc1OC | 7% | 2 | -27% | -1% | 11% | -3%
SMILES | ERG-DNA inh | LDHA inh | 12-LOX inh | Nrf2 activator | Nrf2 inh | A549 viability
COc1cccc(S(=O)(=O)NCc2ccc(C(=O)Nc3cccc(Cl)c3)cc2)c1 | -17% | -5 | ? | 1% | . | ?
CCCN(CCC)Cc1cc(=O)oc2cc(C)c(C)cc12 | . | 2 | ? | 0% | . | .
COc1cccc2[nH]c3c(N4CCCCC4)ncnc3c12 | 2% | 1 | -28% | 2% | ? | 10%
COc1cccc(CN2CCC(C(=O)N3CCN(Cc4ccc5c(c4)OCO5)CC3)CC2)c1 | -3% | -33* | ? | 0% | -7% | -2%
N#C/C(=C/c1ccc(-c2ccccc2)cc1)C(=O)c1ccsc1 | . | -4 | ? | . | . | .
Cc1ccc(Cn2c(CCCOc3ccc(Cl)cc3Cl)n[nH]c2=S)cc1 | . | 9 | 16µM* | . | . | .
COc1ccc(C(=O)CSc2nnc(-c3ccco3)c(-c3ccco3)n2)cc1 | 16% | 0 | 20µM* | ? | 13% | -11%
COc1cccc(-c2ncc3ccccc3c2COC(=O)c2ccc(Br)cc2)c1 | 1% | 1 | -1% | 3% | -19% | 4%
O=C(O)C(c1c[nH]c2ccc(Cl)cc12)N1CCN(Cc2cccc(Cl)c2)CC1 (stereo not drawn) | . | 3 | ? | . | . | .
Cc1ccc(-c2n[nH]c(=S)n2/N=C/c2ccc(C)s2)cc1 | 3% | -7 | 16µM* | 1% | 16% | -11%
COc1cc(/C=C2\C(=N)N3N=C(S(C)(=O)=O)SC3=NC2=O)ccc1OS(=O)(=O)c1ccc(C)cc1 | -8% | -5 | 45µM* | 5% | -8% | 6%
Oc1c(C=NCc2ccncc2)sc2ccccc12 | 0% | 3 | -10% | 14µM* | 21% | -13%
Cc1ccc(SC(C)C(=O)Nc2cccnc2)cc1 (stereo not drawn) | 3% | 5 | 0% | 0% | 12% | -3%
CC(=O)c1ccc(NC(=S)NCCSc2ccc(Cl)cc2)cc1 | . | 2 | ? | . | . | .
N#Cc1nc(-c2cccs2)oc1N1CCN(c2ccccc2)CC1 | 8% | 3 | 21% | 0% | . | 7%
CCOc1ccccc1NC(=O)C(=O)c1c[nH]c2ccccc12 | . | 0 | -26% | . | . | .
CCn1cc2nc(SCc3cccc(C(F)(F)F)c3)n(CCc3ccccc3)c(=O)c2n1 | -5% | 4 | -28% | 0% | 15µM* | 2%
CC(C)C(OC(=O)/C=C/c1cccc(F)c1)C(=O)NC(N)=O (stereo not drawn) | . | 2 | ? | . | . | .
CC(=O)N1Cc2ccccc2CC2(CCCN(CC3CCNC3)C2)C1 (stereo not drawn) | . | . | 8.9µM* | . | . | .
CN(C)c1ccc(/C=C/c2ccc3ccccc3n2)cc1 | 6% | -3 | . | -3% | ? | ?
O=C(Nc1cccc(O)c1)c1cc(-c2ccc3c(c2)OCO3)on1 | 12% | 0 | -17% | -1% | 15µM* | 1%
CCOc1cc(/C=N/NC(=O)CSc2nncn2C)ccc1OC(=O)c1ccc(Cl)cc1 | -9% | -4 | 6% | 0% | 21µM* | 3%
